Records with an inconclusive call do not appear. Activity calls are given as the source filed them. The calls were made as follows, unless noted: active = hit-call score of the fitted dose curve at least 0.9, where 1 is the maximum; inactive = score below 0.9.
Tests used:
[1] = biological target: Glucocorticoid receptor (Homo sapiens) (UniProt P04150); assay: ATG_GR_TRANS: Attagene TRANS-FACTORIAL HepG2 Assay for human Glucocorticoid Receptor (GR) (AID 2282978; active = hit-call score of the fitted dose curve at least 0.9, where 1 is the maximum;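 also: activators score as hits since higher reporter transcript over DMSO is fitted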); details: HepG2 Attagene TRANS GR reporter, mRNA transcription
Outline: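 Exogenous NR-GAL4 fusion activity was assessed through induced GAL4-UAS reporter transcripts in transfected human HepG2 cells, quantified after 24 h by RT-PCR and fluorescent capillary electrophoresis with DMSO as baseline.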

[2] = biological target: Oxysterols receptor LXR-alpha (Homo sapiens) (UniProt Q13133); assay: ATG_LXRa_TRANS: Attagene TRANS-FACTORIAL HepG2 Assay for human Liver X Receptor alpha (LXRa) (AID 2282980; active = hit-call score of the fitted dose curve at least 0.9, where 1 is the maximum); details: HepG2 Attagene TRANS reporter, LXRa transactivation
Outline: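 HepG2 cells transiently transfected with GAL4-UAS reporter units for chimeric NR-Gal4 proteins, exposed to chemicals for 24 h. Reporter mRNA quantified by RT-PCR and capillary electrophoresis; gain of signal fitted relative to DMSO.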

[3] = biological target: Hepatocyte nuclear factor 4-alpha (Homo sapiens) (UniProt P41235); assay: ATG_HNF4a_TRANS: Attagene TRANS-FACTORIAL HepG2 Assay for human Hepatocyte Nuclear Factor 4 alpha (HNF4a) (AID 2282982; active = hit-call score of the fitted dose curve at least 0.9, where 1 is the maximum); details: HepG2 HNF4a transactivation reporter, mRNA readout
Outline: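 Multiplexed reporter assay: transfected HepG2, 24 h exposure, total RNA → oligo(dT) RT → PCR → 6-FAM extension → HpaI digest → CE fluorescence. DMSO = negative control.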

[4] = ATG_M_06_TRANS: Attagene TRANS-FACTORIAL HepG2 Assay for M06 Transcription Factor (Internal Marker) (AID 2282983; active = hit-call score of the fitted dose curve at least 0.9, where 1 is the maximum;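 also: reporter transcript level by RT-PCR then capillary electrophoresis fluorescence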); details: HepG2 Attagene TRANS M06 internal marker reporter
Outline: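 mRNA levels of a reporter transcript, quantified as FAM fluorescence on capillary electrophoresis, served as readout. HepG2 cells expressing exogenous GAL4-chimera reporter constructs were exposed for 24 h. Gain of signal over DMSO was evaluated.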

[5] = biological target: Nuclear receptor subfamily 4 group A member 2 (Homo sapiens) (UniProt P43354); assay: ATG_NURR1_TRANS: Attagene TRANS-FACTORIAL HepG2 Assay for human Nuclear Receptor Related Protein 1 (NURR1) (AID 2282985; active = hit-call score of the fitted dose curve at least 0.9, where 1 is the maximum); details: HepG2 Attagene TRANS reporter, mRNA readout
Outline: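 Measures transcriptional activation by an exogenous NR-Gal4 chimera in transfected HepG2 liver cells. After 24 h, reporter RNA is reverse-transcribed, amplified and resolved by capillary electrophoresis; DMSO defines baseline.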

[6] = biological target: Transcriptional activator Myb (Homo sapiens) (UniProt P10242); assay: ATG_Myb_CIS: Attagene CIS-FACTORIAL HepG2 Assay for human Myeloblastosis (Myb) Proto-Oncogene Transcription Factor (AID 2282986); details: HepG2 Attagene CIS-FACTORIAL Myb reporter transcription; actives raise or lower the signal
Outline: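 In this HepG2 transient-transfection format, cis-regulated reporter mRNA is quantified 24 h post-dosing by RT-PCR with capillary electrophoresis, fitted bidirectionally to DMSO baseline.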

[7] = biological target: Nuclear respiratory factor 1 (Homo sapiens) (UniProt Q16656); assay: ATG_NRF1_CIS: Attagene CIS-FACTORIAL HepG2 Assay for human Nuclear Respiratory Factor 1 (NRF1) Orphan Gene (AID 2282987); details: HepG2 NRF1 cis-element reporter, Attagene multiplex; actives raise or lower the signal
Outline: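 Using DMSO as baseline, gain- or loss-of-signal was fitted for reporter mRNA levels in HepG2 cells transiently transfected with cis-regulated reporter units. Samples were taken 24 h after dosing and read by RT-PCR with capillary electrophoresis.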

[8] = ATG_NFI_CIS: Attagene CIS-FACTORIAL HepG2 Assay for human Nuclear Factor I (NFI) (AID 2282989); details: HepG2 cis-regulatory reporter, NFI response element transcription; actives raise or lower the signal
Outline: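 Transient MRTU transfection of HepG2 → 24 h chemical dosing → total RNA, oligo(dT) RT → PCR, 6-FAM primer extension, HpaI cut → capillary electrophoresis. Endpoint fitted bidirectionally relative to DMSO.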

[9] = biological target: Myc proto-oncogene protein (Homo sapiens) (UniProt P01106); assay: ATG_Myc_CIS: Attagene CIS-FACTORIAL HepG2 Assay for human Myelocytomatosis (Myc) Proto-Oncogene Transcription Factor (AID 2282990); details: HepG2, Attagene cis-reporter transcription factor activity; actives raise or lower the signal
Outline: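 HepG2, transient MRTU transfection (cis promoters, endogenous TFs); 24 h dosing; TriZol RNA → oligo(dT) RT → PCR → 6-FAM primer extension → HpaI cut → CE. Bidirectional fit vs DMSO.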

[10] = ATG_NF_kB_CIS: Attagene CIS-FACTORIAL HepG2 Assay for human Nuclear Factor Kappa B (NF-kB) (AID 2282991); details: HepG2 Attagene cis-factorial NF-kB reporter mRNA; actives raise or lower the signal
Outline: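 Endpoint from a 52-component multiplexed HepG2 reporter panel: cis-regulated transcription units transiently transfected, 24 h dosing, reporter mRNA quantified by RT-PCR and capillary electrophoresis, scored as increase or decrease against DMSO.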

[11] = ATG_NRF2_ARE_CIS: Attagene CIS-FACTORIAL HepG2 Assay for human Nuclear Factor Erythroid 2 Related Factor 2 (NFR2) response to Antioxidant Response Elements (ARE) (AID 2282992); details: HepG2 Attagene ARE/NRF2 reporter, transcription factor activity; actives raise or lower the signal;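 as to AC50: reporter mRNA level measured by RT-PCR and capillary electrophoresis fluorescence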
Outline: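 Readout: reporter mRNA quantified by RT-PCR plus FAM-labelled primer extension, HpaI digestion and capillary electrophoresis, 24 h after dosing transfected HepG2 cells. Gain or loss of signal is fitted bidirectionally against DMSO baseline.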

[12] = ATG_Oct_MLP_CIS: Attagene CIS-FACTORIAL HepG2 Assay for human Octamer-Binding Transcription Factor (Oct) (AID 2282993); details: HepG2 Attagene cis-factorial Oct reporter, mRNA; actives raise or lower the signal
Outline: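 Transient MRTU transfection of HepG2 → 24 h compound treatment → RNA isolation, reverse transcription, PCR → 6-FAM primer extension, HpaI digest → capillary electrophoresis. Activity fitted both directions against DMSO.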

[13] = biological target: Cellular tumor antigen p53 (Homo sapiens) (UniProt P04637); assay: ATG_p53_CIS: Attagene CIS-FACTORIAL HepG2 Assay for human p53 Transcription Factor (AID 2282994); details: HepG2 p53 cis-element reporter, Attagene mRNA; actives raise or lower the signal
Outline: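 Read-out: reporter mRNA by RT-PCR plus capillary electrophoresis with fluorescence detection. Human HepG2 liver cells carried transfected multi-reporter cis-element constructs, dosed 24 h. Gain or loss of signal fitted bidirectionally against DMSO control.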

[14] = biological target: Oxysterols receptor LXR-beta (Homo sapiens) (UniProt P55055); assay: ATG_LXRb_TRANS: Attagene TRANS-FACTORIAL HepG2 Assay for human Liver X Receptor beta (LXRb) (AID 2282981; active = hit-call score of the fitted dose curve at least 0.9, where 1 is the maximum); details: HepG2 Attagene TRANS GAL4-LXRb reporter, mRNA
Outline: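 After 24 h of chemical treatment, transfected HepG2 cells yield total RNA; reporter cDNA is PCR-amplified, FAM-labelled, HpaI-cut and run on capillary electrophoresis. Signal reflects chimeric LXRb-Gal4 activity on GAL4-UAS reporters.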

[15] = ATG_M_32_TRANS: Attagene TRANS-FACTORIAL HepG2 Assay for M32 Transcription Factor (Internal Marker) (AID 2282984; active = hit-call score of the fitted dose curve at least 0.9, where 1 is the maximum;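 also: transcript level of a background control reporter unit measured by RT-PCR and capillary electrophoresis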); details: HepG2 Attagene TRANS M32 internal marker reporter
Outline: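 Cell-based TRANS-format assay in HepG2: exogenous chimeric GAL4 reporter units transiently expressed, compounds applied 24 h. Reporter mRNA detected by RT-PCR plus capillary electrophoresis; this readout is an internal background marker.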

[16] = BSK_3C_TissueFactor: BioMAP Diversity Plus: 3C Assay for Tissue Factor Biomarker Activity (AID 2282997); details: BioMAP 3C HUVEC, tissue factor biomarker readout; actives raise or lower the signal
Outline: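 Tissue Factor measured by ELISA, 24 h after treatment of primary HUVEC in the BioMAP 3C setting.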

[17] = BSK_3C_uPAR: BioMAP Diversity Plus: 3C Assay for Urokinase-type plasminogen activator receptor (uPAR) Biomarker Activity (AID 2282998); details: BioMAP 3C HUVEC, uPAR biomarker ELISA; actives raise or lower the signal
Outline: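 ELISA readout of uPAR on human vascular endothelium (umbilical vein primary cells), taken 24 h after chemical dosing. Increases and decreases are both fitted relative to DMSO vehicle.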

[18] = BSK_3C_VCAM1: BioMAP Diversity Plus: 3C Assay for Vascular cell adhesion molecule 1 (VCAM1) Biomarker Activity (AID 2282999); details: BioMAP 3C HUVEC, VCAM1 ELISA, cytokine-stimulated; actives raise or lower the signal
Outline: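 Activity fitted in both directions relative to DMSO, with ELISA measurement of the surface marker on primary HUVEC (3C) at 24 h post-treatment; parallel SRB staining (0.1% SRB, TCA-fixed, 560 nm) flagged overt cytotoxicity.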

[19] = BSK_4H_Eotaxin3: BioMAP Diversity Plus: 4H Assay for Eotaxin 3 Biomarker Activity (AID 2283000); details: primary human endothelial cells (HUVEC); actives raise or lower the signal;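 also: CCL26 protein level quantified by ELISA in parallel with SRB cytotoxicity check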
Outline: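 Eotaxin-3 (CCL26) levels were measured by ELISA in HUVEC primary cultures 24 h post-dosing. Gain or loss of signal was fitted in both directions, with DMSO serving as baseline and negative control.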

Measured: AC50

Chain of Hepatocyte nuclear factor 4-alpha (Homo sapiens) (P41235 whole entry, looked up): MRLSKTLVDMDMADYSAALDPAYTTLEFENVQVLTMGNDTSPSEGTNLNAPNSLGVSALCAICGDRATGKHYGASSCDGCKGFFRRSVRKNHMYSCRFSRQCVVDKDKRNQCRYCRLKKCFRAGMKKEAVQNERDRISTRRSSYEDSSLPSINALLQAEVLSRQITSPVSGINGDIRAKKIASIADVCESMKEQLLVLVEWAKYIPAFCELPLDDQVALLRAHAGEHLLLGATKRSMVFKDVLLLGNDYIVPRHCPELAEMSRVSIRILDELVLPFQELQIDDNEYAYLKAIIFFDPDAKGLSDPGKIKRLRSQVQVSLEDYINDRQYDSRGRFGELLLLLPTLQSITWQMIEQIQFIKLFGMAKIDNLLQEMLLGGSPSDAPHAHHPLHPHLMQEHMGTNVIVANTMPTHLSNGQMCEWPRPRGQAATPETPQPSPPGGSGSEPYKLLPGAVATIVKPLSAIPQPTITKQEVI
Chain of Myc proto-oncogene protein (Homo sapiens) (P01106 whole entry, looked up): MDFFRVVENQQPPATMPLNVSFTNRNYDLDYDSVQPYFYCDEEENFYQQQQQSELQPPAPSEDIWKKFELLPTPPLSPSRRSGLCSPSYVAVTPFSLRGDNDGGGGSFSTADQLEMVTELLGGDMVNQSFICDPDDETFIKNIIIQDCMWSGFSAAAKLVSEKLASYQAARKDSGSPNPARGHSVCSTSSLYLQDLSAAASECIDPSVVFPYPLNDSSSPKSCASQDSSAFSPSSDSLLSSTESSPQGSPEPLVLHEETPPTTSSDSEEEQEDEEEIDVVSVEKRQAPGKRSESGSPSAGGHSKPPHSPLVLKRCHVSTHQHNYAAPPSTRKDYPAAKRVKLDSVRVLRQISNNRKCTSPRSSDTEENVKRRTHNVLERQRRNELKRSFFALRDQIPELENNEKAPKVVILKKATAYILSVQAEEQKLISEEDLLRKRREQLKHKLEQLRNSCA
Chain of Nuclear respiratory factor 1 (Homo sapiens) (Q16656 whole entry, looked up): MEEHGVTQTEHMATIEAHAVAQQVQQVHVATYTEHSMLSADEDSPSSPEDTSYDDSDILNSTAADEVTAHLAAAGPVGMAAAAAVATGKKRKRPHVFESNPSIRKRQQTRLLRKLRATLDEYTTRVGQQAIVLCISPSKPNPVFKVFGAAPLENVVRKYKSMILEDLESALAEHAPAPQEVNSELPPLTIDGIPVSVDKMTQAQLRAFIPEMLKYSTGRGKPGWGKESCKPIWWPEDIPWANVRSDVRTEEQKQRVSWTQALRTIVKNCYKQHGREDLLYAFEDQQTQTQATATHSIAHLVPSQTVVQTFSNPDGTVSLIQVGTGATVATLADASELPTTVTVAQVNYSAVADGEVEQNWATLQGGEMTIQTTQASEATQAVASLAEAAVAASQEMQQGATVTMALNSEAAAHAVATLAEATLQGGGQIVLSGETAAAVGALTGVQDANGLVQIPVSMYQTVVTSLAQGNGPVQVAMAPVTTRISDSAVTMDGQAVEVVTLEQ
Chain of Oxysterols receptor LXR-alpha (Homo sapiens) (Q13133 whole entry, looked up, the tested form may be a part): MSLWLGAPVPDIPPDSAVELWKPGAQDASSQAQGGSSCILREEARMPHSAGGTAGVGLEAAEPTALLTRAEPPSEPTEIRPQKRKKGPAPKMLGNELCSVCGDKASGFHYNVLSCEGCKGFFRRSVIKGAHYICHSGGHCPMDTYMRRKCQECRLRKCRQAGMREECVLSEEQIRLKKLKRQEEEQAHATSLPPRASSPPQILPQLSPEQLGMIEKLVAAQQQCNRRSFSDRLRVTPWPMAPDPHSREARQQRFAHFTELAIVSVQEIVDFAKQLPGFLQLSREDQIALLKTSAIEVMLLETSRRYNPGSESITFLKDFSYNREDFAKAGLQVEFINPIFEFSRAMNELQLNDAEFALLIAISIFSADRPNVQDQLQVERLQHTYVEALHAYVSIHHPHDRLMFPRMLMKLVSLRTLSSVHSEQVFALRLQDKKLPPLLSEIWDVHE
Chain of Glucocorticoid receptor (Homo sapiens) (P04150 whole entry, looked up, the tested form may be a part): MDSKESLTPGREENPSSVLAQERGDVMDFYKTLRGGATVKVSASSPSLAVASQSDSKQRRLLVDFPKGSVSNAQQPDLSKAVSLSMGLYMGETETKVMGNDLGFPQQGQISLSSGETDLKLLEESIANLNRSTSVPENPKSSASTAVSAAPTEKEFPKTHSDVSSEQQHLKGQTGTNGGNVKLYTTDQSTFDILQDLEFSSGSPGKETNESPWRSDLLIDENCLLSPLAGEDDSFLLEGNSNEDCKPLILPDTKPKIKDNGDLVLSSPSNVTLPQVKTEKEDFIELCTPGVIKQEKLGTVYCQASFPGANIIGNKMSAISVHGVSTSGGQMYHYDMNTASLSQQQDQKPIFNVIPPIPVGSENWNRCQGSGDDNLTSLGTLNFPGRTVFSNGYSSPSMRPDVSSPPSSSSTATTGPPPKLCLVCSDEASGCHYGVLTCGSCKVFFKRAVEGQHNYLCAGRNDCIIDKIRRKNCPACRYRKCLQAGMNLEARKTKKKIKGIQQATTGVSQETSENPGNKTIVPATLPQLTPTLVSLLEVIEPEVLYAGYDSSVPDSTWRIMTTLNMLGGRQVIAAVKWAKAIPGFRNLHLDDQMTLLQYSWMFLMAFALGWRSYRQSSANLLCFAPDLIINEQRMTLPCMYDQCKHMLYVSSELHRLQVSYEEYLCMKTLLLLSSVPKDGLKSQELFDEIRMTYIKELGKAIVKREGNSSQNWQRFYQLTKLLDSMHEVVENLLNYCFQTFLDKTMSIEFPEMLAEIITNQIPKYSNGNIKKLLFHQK
Chain of Transcriptional activator Myb (Homo sapiens) (P10242 whole entry, looked up): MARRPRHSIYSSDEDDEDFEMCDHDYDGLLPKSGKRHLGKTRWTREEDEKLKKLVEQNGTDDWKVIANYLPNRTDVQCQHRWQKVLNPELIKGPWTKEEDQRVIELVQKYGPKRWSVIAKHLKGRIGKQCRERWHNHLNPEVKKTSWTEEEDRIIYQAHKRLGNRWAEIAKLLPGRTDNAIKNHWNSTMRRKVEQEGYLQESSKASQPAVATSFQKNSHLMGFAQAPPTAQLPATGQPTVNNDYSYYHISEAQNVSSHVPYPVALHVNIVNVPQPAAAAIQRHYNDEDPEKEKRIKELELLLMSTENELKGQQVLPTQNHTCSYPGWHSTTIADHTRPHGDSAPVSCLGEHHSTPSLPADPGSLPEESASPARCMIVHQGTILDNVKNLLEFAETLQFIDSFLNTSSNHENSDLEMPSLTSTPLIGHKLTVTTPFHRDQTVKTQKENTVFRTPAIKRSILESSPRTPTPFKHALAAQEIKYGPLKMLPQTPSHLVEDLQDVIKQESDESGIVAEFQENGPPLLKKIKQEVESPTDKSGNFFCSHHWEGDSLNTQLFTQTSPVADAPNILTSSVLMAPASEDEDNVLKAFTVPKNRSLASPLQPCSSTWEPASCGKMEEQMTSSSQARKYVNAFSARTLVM
Chain of Oxysterols receptor LXR-beta (Homo sapiens) (P55055 whole entry, looked up, the tested form may be a part): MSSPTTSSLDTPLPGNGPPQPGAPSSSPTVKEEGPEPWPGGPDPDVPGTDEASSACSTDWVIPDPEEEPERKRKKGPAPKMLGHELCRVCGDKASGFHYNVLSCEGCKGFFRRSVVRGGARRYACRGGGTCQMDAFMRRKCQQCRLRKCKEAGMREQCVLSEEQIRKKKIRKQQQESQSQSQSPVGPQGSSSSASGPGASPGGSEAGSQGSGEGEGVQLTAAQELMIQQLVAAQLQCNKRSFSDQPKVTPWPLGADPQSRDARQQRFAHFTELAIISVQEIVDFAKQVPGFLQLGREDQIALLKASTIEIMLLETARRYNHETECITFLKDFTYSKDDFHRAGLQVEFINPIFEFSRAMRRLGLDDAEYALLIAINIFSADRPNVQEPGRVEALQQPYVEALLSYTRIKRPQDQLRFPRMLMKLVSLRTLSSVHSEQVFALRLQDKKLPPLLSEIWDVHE
Chain of Cellular tumor antigen p53 (Homo sapiens) (P04637 whole entry, looked up): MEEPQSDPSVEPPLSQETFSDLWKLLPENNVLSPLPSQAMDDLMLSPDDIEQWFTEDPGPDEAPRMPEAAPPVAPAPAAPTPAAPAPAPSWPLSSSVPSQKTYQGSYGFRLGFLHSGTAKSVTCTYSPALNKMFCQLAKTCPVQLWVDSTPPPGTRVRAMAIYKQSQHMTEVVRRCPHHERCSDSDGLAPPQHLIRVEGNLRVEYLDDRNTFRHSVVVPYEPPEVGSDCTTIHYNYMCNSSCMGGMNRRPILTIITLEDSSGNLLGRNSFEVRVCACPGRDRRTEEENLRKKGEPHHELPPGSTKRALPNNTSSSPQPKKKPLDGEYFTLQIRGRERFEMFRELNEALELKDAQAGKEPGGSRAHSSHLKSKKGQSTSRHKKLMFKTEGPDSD
Chain of Nuclear receptor subfamily 4 group A member 2 (Homo sapiens) (P43354 whole entry, looked up, the tested form may be a part): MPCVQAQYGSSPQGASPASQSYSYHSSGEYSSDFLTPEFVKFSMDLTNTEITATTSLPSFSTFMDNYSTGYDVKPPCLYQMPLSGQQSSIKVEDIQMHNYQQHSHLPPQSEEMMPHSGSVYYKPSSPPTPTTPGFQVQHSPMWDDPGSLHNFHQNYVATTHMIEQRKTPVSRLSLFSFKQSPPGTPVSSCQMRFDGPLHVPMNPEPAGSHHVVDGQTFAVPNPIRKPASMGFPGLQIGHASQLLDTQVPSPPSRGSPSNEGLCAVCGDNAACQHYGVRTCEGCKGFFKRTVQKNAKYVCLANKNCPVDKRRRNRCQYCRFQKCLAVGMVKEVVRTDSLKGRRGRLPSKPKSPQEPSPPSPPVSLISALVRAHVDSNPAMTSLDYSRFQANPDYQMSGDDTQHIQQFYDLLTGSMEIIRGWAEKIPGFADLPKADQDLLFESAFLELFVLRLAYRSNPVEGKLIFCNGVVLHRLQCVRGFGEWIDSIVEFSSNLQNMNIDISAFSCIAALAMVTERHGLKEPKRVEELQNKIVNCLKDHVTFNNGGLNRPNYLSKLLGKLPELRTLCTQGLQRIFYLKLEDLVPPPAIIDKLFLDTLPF

C/C=C(\C)C(=O)OCCc1ccccc1
not listed: [14] | [15] | [16] | [17] | [18] | [19]
inactive: all other assays above

C=C(C)[C@@H]1CC=C(C)C(=O)C1
active: [11] 45.4 µM
inactive: [1] | [14] | [3] | [15] | [5] | [6] | [7] | [8] | [9] | [10]

C=CCCC(=O)/C=C/C1C(C)=CCCC1(C)C (centres undefined)
active: [11] 110 µM
inactive: [1] | [2] | [4] | [5] | [7] | [8] | [9] | [10] | [12] | [13]

O=c1[nH]c(=O)c2cn[nH]c2[nH]1
not listed: [2] | [4] | [5] | [10] | [16] | [17] | [18] | [19]
inactive: all other assays above

Nc1ccc(NCCO)c([N+](=O)[O-])c1
active: [11] 24.1 µM
inactive: [1] | [14] | [3] | [4] | [5] | [7] | [8] | [9] | [12] | [13]

COCCOCCOCCO
not listed: [2] | [4] | [10] | [16] | [17] | [18] | [19]
inactive: all other assays above

O=C(O)c1cc(C(=O)O)cc([N+](=O)[O-])c1
not listed: [3] | [4] | [7] | [16] | [17] | [18] | [19]
inactive: all other assays above

CC1=NN(c2ccc(S(=O)(=O)O)cc2)C(=O)C1
not listed: [3] | [4] | [5] | [16] | [17] | [18] | [19]
inactive: all other assays above

COC(C)(C)CCO
inactive: [1] | [14] | [15] | [6] | [7] | [8] | [9] | [11] | [12] | [13]

CN(C)C(=O)Nc1ccc(Oc2ccc(Cl)cc2)cc1
active: [11] 61.4 µM | [17] 2.32 µM
not listed: [2] | [3]
inactive: all other assays above

c1ccc2cc(Nc3ccc(Nc4ccc5ccccc5c4)cc3)ccc2c1
active: [16] 13.9 µM
not listed: [2] | [3] | [9] | [14] | [15]
inactive: all other assays above

Source: PubChem BioAssay (EPA / NIEHS)
